Screening results: PubChem, National Center for Advancing Translational Sciences (NCATS)
Cruzain Triton: qHTS Assay for Promiscuous and Specific Inhibitors of Cruzain (with detergent) | AID 1478, 2009 | Cruzipain (Trypanosoma cruzi), P25779 | Potency, µM, inactives show max response, negative = inhibition, actives largely listed as inhibitors | purified cruzain, Z-FR-AMC fluorescence, 0.01% Triton | 200,000 tested, 0.43% active;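 also: plate controls were neutral wells for no effect and buffer without enzyme for full effect; nearly all actives have a fitted effect of over 40% in size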
Target sequence (P25779 123-467 limits assumed): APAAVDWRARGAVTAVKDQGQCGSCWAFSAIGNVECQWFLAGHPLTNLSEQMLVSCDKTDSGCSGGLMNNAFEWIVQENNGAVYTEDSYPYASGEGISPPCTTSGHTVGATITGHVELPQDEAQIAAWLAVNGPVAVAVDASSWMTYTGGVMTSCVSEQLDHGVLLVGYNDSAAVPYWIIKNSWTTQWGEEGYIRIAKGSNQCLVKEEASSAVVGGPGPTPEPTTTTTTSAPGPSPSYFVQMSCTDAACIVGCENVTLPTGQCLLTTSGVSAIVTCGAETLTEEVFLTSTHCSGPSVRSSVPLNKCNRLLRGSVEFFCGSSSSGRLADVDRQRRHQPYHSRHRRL
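In this qHTS format, compounds are incubated with 1.5 nM cruzain for 15 min at room temperature before 2 uM Z-FR-AMC is added. Release of AMC is followed at 360/450 nm, and progress is taken as the 60 s fluorescence difference.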
Cruzain inh noDet: qHTS Assay for Promiscuous and Specific Inhibitors of Cruzain (without detergent); Cruzipain (Trypanosoma cruzi), P25779; purified cruzain, Z-FR-AMC fluorescence, no detergent; Potency, µM, without a hit: max response, negative = inhibition, actives largely listed as inhibitors; 200,000 tested, 2.3% active; AID 1476, 2009;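 also: plate controls were enzyme without inhibitor for no effect and buffer without enzyme for full effect; nearly all actives have a fitted effect of over 40% in size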
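Purified cruzain at 1.5 nM, pre-incubated 15 min with compound at room temperature in 100 mM sodium acetate pH 5.5, 5 mM DTT, 0.00005% Triton X-100. Reaction started with 2 uM Z-FR-AMC; AMC fluorescence increase over 60 s gives rate.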
Numbers without * were called inactive; ? = inconclusive; . = no result shown. Shown are actives, neighbours in structure and some others; about 2.5% of the full set was active somewhere. Calls follow the shape of the dose curve; as a rule, active = well fitted curve in the direction sought with a large enough effect; inconclusive = small, poorly fitted or top-dose-only effect, or another doubt; inactive = no such curve, though single readings can be large; an effect the other way counts as inactive or inconclusive. Potency is read from the fitted curve at half-maximal effect.

SMILES | Cruzain Triton | Cruzain inh noDet
C=Cc1ccc(COc2ccc3oc(-c4ccccc4)c(C(=O)OCC)c3c2)cc1 | -6% | 32µM*
COc1cccc(-c2nc(NCc3ccccc3OC)c3ccccc3n2)c1 | -1% | 23%
CNc1nc(-c2ccccc2)nc(-c2ccccc2)c1C#N | -2% | 7.9µM*
CCOC(=O)c1cc(-c2ccc(N)cc2)sc1N | -17% | 32µM*
Cc1nc2ccn(Cc3ccco3)c(=O)c2cc1C(=O)N1CCN(c2ccccc2F)CC1 | -6% | 23%
O=C(NCC(c1cccnc1)N1CCc2ccccc21)c1ccc(Cl)cc1 (stereo not given) | 0% | 5%
C=Cc1ccc(CSc2nc(-c3ccc(OC)cc3)nc3c2Cc2c(CO)cnc(C)c2O3)cc1 | -2% | 3%
Cc1cccc(-c2noc(-c3ccccc3NC(=O)C3CC(=O)N(c4ccccc4C)C3)n2)c1 (stereo not given) | -2% | 7%
Oc1c(Cl)cc(Cl)cc1Cl | -1% | .
C=CCc1ccccc1OCc1nc2ccc(C)cc2[nH]1 | -8% | 9%
COc1cccc(Nc2ncc3nc(-c4ccccc4)c(=O)n(Cc4cccs4)c3n2)c1 | 1% | 5µM*
COc1ccccc1NC(=O)CSc1nc(N)cc(N)n1 | 5% | -4%
COc1ccc(-c2nc(CNC(=O)Nc3ccccc3)c(C)o2)c(OC)c1 | -5% | 1%
COc1ccccc1Cn1c(=O)c2ccccc2n2c(Sc3ncnc4sccc34)nnc12 | -1% | 16µM*
COc1ccc(NC(=O)c2ccc3c(c2)c(C)c(C)n3Cc2ccc(F)cc2)c(OC)c1 | -1% | ?
Cc1cc(C)c(/C=C/c2onc(C)c2S(=O)(=O)N2CCC(C(=O)N3CCN(c4ccccc4)CC3)CC2)c(C)c1 | -4% | -5%
CCc1cccc(C)c1NC(=O)CCCSc1nc2ccccc2s1 | -6% | -5%
O=C(Nc1cccc(Cl)c1)c1c(NC(=O)C(F)(F)F)sc2c1CCCC2 | 25µM* | ?
COc1cccc(NC(=O)CSc2nc(=O)[nH]c3c2CCCC3)c1 | -2% | 6%
Cc1ccccc1Nc1c(-c2cccnc2)nc2ccc(Cl)cn12 | -8% | -2%
Cc1cccc(NC(=O)c2c(NC(=O)C(F)(F)F)sc3c2CCCCC3)c1 | -25% | -23%
COc1cc([N+](=O)[O-])ccc1NC(=O)CSc1nc2ccccc2n1-c1ccccc1 | -2% | 13µM*
Cc1oc2ncn(CC(C)C)c(=O)c2c1C(=O)NCCCN1CCCCC1C (stereo not given) | 0% | 1%
Fc1ccccc1-n1[nH]nnc1=S | 20µM* | 13µM*
COc1ccccc1CNC(=O)c1c(O)c2cc(OC)c(OC)cc2[nH]c1=O | -6% | 3.2µM*
SMILES | Cruzain Triton | Cruzain inh noDet
CCc1ccc(NC(=O)c2sc3nc(C)cc(C)c3c2NC(=O)c2ccccc2)cc1 | 0% | 14%
CCC(=O)Nc1ccc(Nc2ccccc2)cc1 | 0% | -10%
COc1ccc(OC)c(CNC(=O)CCc2c(C)nc3c(c2C)c(=O)n(C)c(=O)n3C)c1 | 0% | -9%
COc1ccccc1N1CCN(C(=O)c2cc3ccc4ccc(C)[nH]c4c3n2)CC1 | -9% | 5%
Cc1ccc(-n2nnnc2SCc2nc3sc(C)c(C)c3c(=O)[nH]2)cc1 | -1% | ?
CCn1c2ccccc2c2cc(NC(=O)C(C)Oc3ccc(OC)cc3)ccc21 (stereo not given) | 0% | 25µM*
COc1ccc(NC(=O)Cn2c(=O)n(Cc3nc(-c4ccccc4)no3)c(=O)c3cc4c(cc32)OCO4)cc1Cl | -6% | ?
CN1CCN(c2ncc3c(n2)CCN(Cc2ccc(Br)s2)C3)CC1 | -3% | 3%
O=C(Nc1ccc2c(c1)CCC2)c1cc(S(=O)(=O)Nc2ccc(F)cc2)c(Cl)cc1Cl | -1% | 20µM*
Clc1cccc(Cl)c1/C=N\Nc1nccs1 | -2% | ?
COC(=O)C1=C(C)OC(N)=C(C#N)C1c1ccc(OC)c(OC)c1OC (stereo not given) | -2% | -1%
COc1cccc2cc(-c3csc(-c4ccc(Cl)cc4)n3)c(=O)oc12 | 2% | -6%
O=C(Nc1ccc2oc(-c3ccc4ccccc4c3)nc2c1)c1ccc2c(c1)OCCO2 | -3% | 10µM*
CCn1ccc2c(OCC(=O)NCc3ccc(C)cc3)cccc2c1=O | 0% | -3%
CCc1ccccc1Nc1sc(C(=O)c2ccccc2)c(N)c1S(=O)(=O)c1ccccc1 | -4% | 6.3µM*
O=C(COC(=O)CNC(=O)c1ccc(Br)o1)Nc1ccc2c(c1)OCCO2 | -1% | 11%
O=C(Nc1ccc(F)cc1F)c1cccc2c1C(=O)N(C1CCCCC1)C2 | -14% | -3%
CSC1=NC2(CCN(C(=O)NC3CCCCC3)CC2)N=C1c1ccc(C)c(C)c1 | -1% | -4%
O=c1[nH]c2cc3c(cc2cc1CN(Cc1ccccc1)Cc1nnnn1Cc1ccco1)OCCO3 | -14% | 8%
O=C(Nc1ccc([N+](=O)[O-])cc1)c1cn(-c2ccccc2)nc1-c1cc2ccccc2o1 | -3% | 7.9µM*
Cc1cccc(CSc2nc(-c3cccc(C)c3)nc3c2Cc2c(CO)cnc(C)c2O3)c1 | -5% | 8%
CCOC(=O)c1c(-c2ccc(OC)cc2)csc1NC(=O)CCN1C(=O)c2ccccc2C1=O | -3% | 16µM*
O=C(Cn1nnc2sc(-c3ccccc3)cc2c1=O)Nc1cccc(C(F)(F)F)c1 | -7% | -21%
COC(=O)c1ccc(NC(=O)c2cc(S(=O)(=O)N3CCOCC3)cn2C)cc1 | -3% | 12%
CCOC(=O)c1ccc(N2Cc3ccccc3C2=N)cc1 | 1% | -21%
SMILES | Cruzain Triton | Cruzain inh noDet
COc1cc(NC(=O)Cn2cc(S(=O)(=O)c3ccccc3)c(=O)c3ccccc32)cc(OC)c1 | -5% | -14%
CSc1nn(Cc2ccc(C)cc2)c(N)c1S(=O)(=O)c1ccccc1 | -11% | -6%
Cc1ccccc1NC(=O)Nc1nnc(Cc2ccc([N+](=O)[O-])cc2)s1 | -2% | -27%
CN1CCN(c2cc(N3CCc4ccccc4C3)c(F)cc2[N+](=O)[O-])CC1 | -1% | 12%
CCc1cccc(CC)c1NC(=O)C1SC(=Nc2ccccc2C)C(c2nc3ccccc3s2)=C1N (stereo not given) | 2% | 6.3µM*
O=C1NC(=O)c2cc(Nc3ccccc3)c(Nc3ccccc3)cc21 | -6% | 20µM*
c1ccc(CNc2nc(-c3ccoc3)nc3ccccc23)cc1 | -3% | 25µM*
Cn1cc(/C=N/n2cnc3scc(-c4ccc(Cl)cc4)c3c2=O)c2ccccc21 | -4% | 25µM*
O=C(/C=C/c1ccc(Cl)cc1Cl)c1nc2ccccc2[nH]1 | 4% | 7.9µM*
O=C(CSc1ncc(S(=O)(=O)c2ccc(Cl)cc2)c(=O)[nH]1)Nc1cccc(C(F)(F)F)c1 | ? | 21%
Cc1ccc(C)c(NC(=O)CN(C)S(=O)(=O)c2cccc3nsnc23)c1 | -5% | 1%
COc1ccc(-c2nn(-c3ccccc3)cc2C(=O)OCC(=O)c2ccc(C)c([N+](=O)[O-])c2)cc1 | 2% | 25µM*
Cc1c(Cl)cccc1Nc1sc(C(=O)c2ccccc2)c(N)c1S(=O)(=O)c1ccccc1 | -5% | ?
Cc1ccc(C)c(NC(=O)Cn2c(-c3nonc3N)nc3ccccc32)c1 | -1% | 3%
